# Assay results as given in PubChem BioAssay.
# Inconclusive results are not listed. Activity calls are given as the source filed them.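 The calls were made as follows, unless noted: active = viability at or below 30% in both replicate assays; inconclusive = viability at or below 30% in just one of the two assays; inactive = the rest.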
# Columns and labels:
# [1] = Her2 expression decrease, cell viability multiplex – SKBR3 breast tumor cells, AlphaScreen, ATP viability, primary screen (AID 461;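 active = Her2 level under about 52% in both replicate screens, with viability over 70% of control, limit read from the data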;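 as to Her2 level: lower value means less Her2 protein in the cells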;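 as to viability: percent of carrier control wells set as 100% viability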); conditions: SKBR3 Her2 protein level, 18-24 h, measured here: SKBR3 viability, ATP luminescence, at 10 µM
# [2] = target: Receptor tyrosine-protein kinase erbB-2 (Homo sapiens) (UniProt P04626); test: as above; conditions: 18-24 h, at 10 µM, stronger effect = lower value
# [3] = reduced viability of SK-BR-3 breast cancer cells – cell-based, 24 h, human, pilot screen (AID 572;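 active = viability at or below 10% of carrier control in both of two separate runs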;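 also: compound exposure lasted between 18 and 24 h rather than exactly 24 h; 100% = carrier-treated control wells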); conditions: SK-BR-3 viability, CellTiter-Glo luminescence, at 10 µM, stronger effect = lower value
# [4] = HUVEC growth inhibition – cell-based, human, primary screen (AID 575); conditions: HUVEC proliferation, CellTiter-Glo luminescence, 72 h; at 10 µM; stronger effect = lower value;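 also: 100% = median of untreated cell wells with 0.1% DMSO on each plate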
# [5] = H69AR cell proliferation blockers – human, duplicate replicates, primary screen (AID 580;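 active = viability at or under a set limit in both replicates, limit being median viability minus 3 SD, cut at about 48% in these data, passing the limit was not always enough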;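 also: 100% = mean luminescence of untreated wells and 0% = no signal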); conditions: H69AR lung tumor cells viability, ATP luminescence, 72 h; at 10 µM; stronger effect = lower value
# [6] = MRP1 drug-resistance reversers in H69AR cells – cell-based, doxorubicin co-treatment, pilot screen (AID 601;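 active = viability loss from added drug above about 55%, and viability with drug at most 40%, in both replicates, limit read from the data, passing the limit was not always enough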); conditions: CellTiter-Glo, 72 h, at 10 µM; for differential viability (reversal): stronger effect = higher value
# [7] = yeast transport mutant growth inhibition pilot in 384-well plates, post-Golgi transport modulator project (AID 636; in the data active = inhibition above about 31%); conditions: absorbance 615 nm, about 18 h, stronger effect = higher value
# [8] = growth suppression of yeast trafficking mutant, preliminary HTS, modulators of trafficking downstream of Golgi apparatus project, 1536-format plate, OD 615 nm (AID 637; in the data active = inhibition above about 30%); conditions: yeast transport mutant growth, absorbance 615 nm, 18 h; stronger effect = higher value
# [9] = S. cerevisiae growth inhibition in permissive medium (OD615), pilot counter-assay for S. cerevisiae lifespan shortening project, permissive growth control (AID 705;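 active = growth inhibition above 25% in both replicates, a cutoff set 3 SD above the mean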); conditions: OD615, 24 h, at 10 µM, stronger effect = higher value
# [10] = S. cerevisiae growth inhibition in restrictive medium, OD615, pilot screen, restrictive growth control, yeast lifespan reduction project (AID 706;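 active = growth inhibition above a set limit, 3 SD over mean compound inhibition, in both replicates, cut at about 43% in these data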;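 also: modified DeaD lifespan yeast strain shifted to restrictive glucose medium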); conditions: OD615, 48 h, at 10 µM, stronger effect = higher value
# [11] = doxorubicin toxicity protection in MRP-1 cells – H69AR cells, CellTiter-Glo, duplicate, MRP-1 activator project, pilot screen (AID 807;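 active = viability increase at or above a cutoff of the median across tested compounds plus 3 SD, cut at about 8.5% in these data, passing the limit was not always enough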;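 also: compound pretreatment 18-22 h then 72 h combined with doxorubicin; 0% = doxorubicin alone and 100% = vehicle without doxorubicin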); conditions: H69AR viability with doxorubicin, CellTiter-Glo luminescence; at 10 µM; stronger effect = higher value
# [12] = viability of HCT116 without oncogenic beta-catenin – human colon tumor cells, pilot screen (AID 823;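 active = cell viability at or below a set limit in both duplicate runs, the limit being the all-compound median minus 4 SD, cut at about 23% in these data, passing the limit was not always enough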;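 also: 0% = wells killed by 20 µM Hyamine and 100% = untreated DMSO cell wells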); conditions: HCT116 beta-catenin knockout viability, CellTiter-Glo, 60 h; at 10 µM; stronger effect = lower value
# [13] = viability of PTEN-null HCT116 cells – cell-based, HCT116 clonal line, CellTiter-Glo, pilot screen (AID 824;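 active = viability at or below 27.92% in each of two runs, the all-compound median minus 4 SD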;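 also: 0% = 20 µM Hyamine control and 100% = vehicle cell control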); conditions: HCT116 PTEN-deleted viability, 60 h, at 10 µM, stronger effect = lower value
# [14] = RAM pathway blockade in budding yeast – dse1pr::URA3 reporter, 5-FOA selection, pilot screen (AID 869;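 active = inhibition over a set limit, the all-compound mean plus 3 SD, in both replicate runs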;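 also: 0% = DMSO wells with no growth and 100% = 10 µM 1-NA-PP1 with full growth; RAM network block rescues cells from 5-FOA so hits raise OD615 growth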); conditions: S. cerevisiae dse1pr::URA3 5-FOA growth, OD615, 2 d; at 10 µM; stronger effect = higher value; strain carries analog-sensitive mutant Cbk1 kinase
# [15] = RAM signaling pathway blockade in yeast – S. cerevisiae, Pdr1DBD-CYC8 efflux-inhibited sensitized strain, primary screen (AID 1298;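 active = RAM network inhibition above 8.4% in each of two replicates, 3 SD over the compound average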;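 also: 0% = DMSO untreated cells without growth and 100% = 10 µM 1-NA-PP1 full growth; higher means more yeast growth rescued from 5-FOA killing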); conditions: S. cerevisiae cbk1-as DSE1-URA3 strain, 5-FOA growth OD615, 2 d; at 50 µM; stronger effect = higher value
# [16] = H69AR cells + 2 uM doxorubicin, measured here: viability with 2 uM doxorubicin, stronger effect = lower value
# [17] = H69AR cells, compound alone cytotoxicity
# Chain of Receptor tyrosine-protein kinase erbB-2 (Homo sapiens) (P04626 whole entry, looked up): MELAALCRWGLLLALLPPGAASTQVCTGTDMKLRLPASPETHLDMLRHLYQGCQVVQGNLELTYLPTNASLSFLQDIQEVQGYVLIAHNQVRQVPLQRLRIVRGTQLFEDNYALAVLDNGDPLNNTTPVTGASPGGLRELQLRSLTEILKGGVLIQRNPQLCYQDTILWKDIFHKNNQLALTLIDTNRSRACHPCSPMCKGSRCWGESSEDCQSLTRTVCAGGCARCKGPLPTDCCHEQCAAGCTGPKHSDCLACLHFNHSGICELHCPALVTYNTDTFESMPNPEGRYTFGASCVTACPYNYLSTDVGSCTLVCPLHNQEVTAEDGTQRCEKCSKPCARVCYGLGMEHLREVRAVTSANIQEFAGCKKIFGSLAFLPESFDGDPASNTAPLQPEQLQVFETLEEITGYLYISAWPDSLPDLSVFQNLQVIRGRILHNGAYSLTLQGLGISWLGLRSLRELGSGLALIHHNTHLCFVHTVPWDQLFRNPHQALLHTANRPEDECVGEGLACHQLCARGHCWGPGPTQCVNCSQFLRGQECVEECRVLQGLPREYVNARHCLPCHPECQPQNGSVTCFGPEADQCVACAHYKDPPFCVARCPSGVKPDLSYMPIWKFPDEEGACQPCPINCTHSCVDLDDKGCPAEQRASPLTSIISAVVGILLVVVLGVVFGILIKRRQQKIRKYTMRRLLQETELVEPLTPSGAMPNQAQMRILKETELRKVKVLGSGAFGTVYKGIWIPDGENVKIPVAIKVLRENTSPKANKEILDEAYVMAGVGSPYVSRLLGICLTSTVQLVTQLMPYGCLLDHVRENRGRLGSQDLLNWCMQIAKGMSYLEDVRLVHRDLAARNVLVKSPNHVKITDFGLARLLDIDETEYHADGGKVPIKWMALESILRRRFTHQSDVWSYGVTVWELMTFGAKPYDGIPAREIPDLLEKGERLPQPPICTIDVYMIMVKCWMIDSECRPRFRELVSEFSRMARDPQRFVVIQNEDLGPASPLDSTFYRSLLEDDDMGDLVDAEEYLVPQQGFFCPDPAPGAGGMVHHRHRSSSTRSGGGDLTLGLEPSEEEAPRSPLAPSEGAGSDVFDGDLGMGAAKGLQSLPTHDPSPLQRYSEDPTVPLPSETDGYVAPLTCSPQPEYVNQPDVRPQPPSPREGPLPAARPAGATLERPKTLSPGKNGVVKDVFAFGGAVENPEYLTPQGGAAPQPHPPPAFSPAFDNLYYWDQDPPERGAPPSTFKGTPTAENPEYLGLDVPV
Structure (SMILES),viability [1],Her2 level [2],viability [3],viability [4],viability [5],differential viability (reversal) ([6]; H69AR cells + 2 uM doxorubicin),"viability [6, 16]","viability [6, 17]",inhibition [7],inhibition [8],growth inhibition [9],growth inhibition [10],viability increase [11],viability [12],viability [13],inhibition [14],RAM network inhibition [15]
Cc1ccc2[nH]c(=O)c3cc(C(=O)NCCN4CCN(C)CC4)sc3c2c1,96%,91.5% (inactive),96% (inactive),97.1% (inactive),87.3% (inactive),9.29% (inactive),78%,87.3%,-1.03% (inactive),6% (inactive),-9.77% (inactive),1.5% (inactive),-3.64% (inactive),74.5% (inactive),81.8% (inactive),1% (inactive),-1.95% (inactive)
Cc1ccc(-n2c3c(cc(C(=O)NC4CCSC4=O)c2=O)C(=O)CC(C)(C)C3)cc1 (stereo not given),101%,99.5% (inactive),101% (inactive),85.4% (inactive),85.3% (inactive),14.6% (inactive),70.7%,85.3%,-1.69% (inactive),-0.67% (inactive),-1.71% (inactive),-9.19% (inactive),-2.78% (inactive),99.1% (inactive),101% (inactive),2.32% (inactive),4.09% (inactive)
Cc1cccc(OCCNC(=O)c2ncn[nH]2)c1,100%,108% (inactive),100% (inactive),92.5% (inactive),91.9% (inactive),3.36% (inactive),88.5%,91.9%,0% (inactive),-5.17% (inactive),-12.5% (inactive),-4.79% (inactive),0.64% (inactive),94.2% (inactive),99.7% (inactive),1.01% (inactive),-0.32% (inactive)
COCCNC(=O)CN1C(=O)CSc2ncccc21,83.5%,88% (inactive),83.5% (inactive),97.8% (inactive),86.4% (inactive),-8.7% (inactive),95.1%,86.4%,-4.67% (inactive),-0.33% (inactive),2.19% (inactive),-5.72% (inactive),-0.21% (inactive),102% (inactive),92% (inactive),1.92% (inactive),0.97% (inactive)
CCOc1ccc(N(CC(=O)NC2CCCCC2)S(=O)(=O)c2c(C)noc2C)cc1,79.5%,86.5% (inactive),79.5% (inactive),87.3% (inactive),74.3% (inactive),-11.3% (inactive),85.6%,74.3%,-2.31% (inactive),-12.8% (inactive),-6.46% (inactive),0.415% (inactive),-1.54% (inactive),95.5% (inactive),89% (inactive),3.15% (inactive),1.06% (inactive)
COc1ccc(C(=O)NCc2nnc(SC)n2C2CCCCC2)cc1,104%,91% (inactive),104% (inactive),81.2% (inactive),92% (inactive),9.5% (inactive),82.5%,92%,-3.33% (inactive),-3.44% (inactive),-4.53% (inactive),3.39% (inactive),-1.51% (inactive),99.8% (inactive),96.4% (inactive),1.08% (inactive),2.76% (inactive)
CCN1CCN(c2nc(C)nc3c2sc(=S)n3C)CC1,100%,104% (inactive),100% (inactive),69.6% (inactive),90% (inactive),-1.33% (inactive),91.3%,90%,-3.73% (inactive),0.5% (inactive),-11.2% (inactive),-5.22% (inactive),-2.66% (inactive),102% (inactive),92.6% (inactive),1.04% (inactive),1% (inactive)
Cc1cnc(NC(=O)CSc2nnc(COc3c(C)cccc3C)o2)s1,83%,102% (inactive),83% (inactive),79.9% (inactive),87.1% (inactive),-6.84% (inactive),94%,87.1%,-5.33% (inactive),4.83% (inactive),-10.4% (inactive),-2.15% (inactive),-0.06% (inactive),93.9% (inactive),86.1% (inactive),1.23% (inactive),0.63% (inactive)
COc1ccccc1N1CCN(C(=O)N2CCOCC2)CC1,107%,87% (inactive),107% (inactive),86.9% (inactive),73.8% (inactive),-9.12% (inactive),82.9%,73.8%,-1.95% (inactive),-5.57% (inactive),-17.3% (inactive),-6.65% (inactive),-1.74% (inactive),95.9% (inactive),96.8% (inactive),1.06% (inactive),0.62% (inactive)
CC1CCN(C(=O)CSc2nnc(Cc3cc(=O)[nH]c(=O)[nH]3)n2-c2ccc(Cl)cc2)CC1,92.5%,117% (inactive),92.5% (inactive),101% (inactive),101% (inactive),2.73% (inactive),98.2%,101%,-1.54% (inactive),-4.17% (inactive),-17.1% (inactive),-15.4% (inactive),-0.15% (inactive),105% (inactive),100% (inactive),-0.375% (inactive),4.41% (inactive)
